# Results reported in PubChem BioAssay AID1259415 (National Center for Advancing Translational Sciences (NCATS), 2018).
# The campaign covered roughly 410,000 compounds. About 18,000 (4.4%) were called active. Inconclusive results (about 7%) are left out. Only a selection was taken, and actives are over-represented in it overall. Values without a mark were called inactive. Rule as the data show it: active = activity change below about -60%; inconclusive = no clear call, values can overlap the other calls; inactive = above about -39%.
# Assay: qHTS Assay for inhibitors of the human cytomegalovirus (HCMV)
# Conditions: HFF cells, HCMV-luciferase reporter, 72 h; at 57.5 µM; hits give low values
# How it was run: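 Two compound doses tested in HFFs infected with HCMV-luciferase, MOI 1 PFU/cell, 72 h at 37C. Lysate luminescence read with OneGlo; data normalized against buffer-only and 10uM Salinomycin inhibitor controls.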
# % is scaled to controls: 0 for no effect and ±100 for the full control effect.
row,Compound,"activity change, negative = inhibition"
1,COc1ccc(C(=O)COC(=O)CN2C(=O)C3CC=CCC3C2=O)c(OC)c1 (stereo not drawn),-5.28%
2,C[C@]12CC[C@H](O)C[C@H]1CC[C@@H]1C2CC[C@]2(C)[C@@H](C3=CC(=O)OC3)[C@@H](O)C[C@]12O (stereo partly drawn),-99.6% (active)
3,Cc1ccn(C(CC(=O)c2ccc(Br)cc2)C(=O)O)n1 (stereo not drawn),18.9%
4,Cc1nc2ccccc2nc1N/N=C/c1ccc(O)cc1O,-86.2% (active)
5,CC(=O)/C(=N\Nc1ccc(Cl)cc1Cl)Sc1cccc2cccnc12,-103% (active)
6,CC(C)CNc1ncnc2c1nnn2C,-27.2%
7,Cc1cccc2cc(CN(Cc3cccs3)C(=S)NCc3ccco3)c(=O)[nH]c12,-16.3%
8,CC(=O)[C@@]12O[C@@H]1C[C@H]1[C@@H]3CC[C@H]4C[C@@H](O)CC[C@]4(C)[C@H]3CC[C@@]12C,-16%
9,COc1ccc(OC)c(CCNC(=O)CCCn2c(=O)c3cccn3c3cccnc32)c1,6.58%
10,COc1ccc(N2CCN(c3nc(-c4ccccc4F)nc4ccccc34)CC2)cc1,-30%
11,CC(=O)c1cccc(NC(=O)C2CCCN(S(=O)(=O)c3cccc4nonc34)C2)c1 (stereo not drawn),8.09%
12,Cc1nn(-c2ccccc2)nc1C(=O)OCC(=O)N1CCCCC1C (stereo not drawn),37.5%
13,Cc1cccc(CC(=O)N2CC(=O)Nc3ccc(F)cc3C2c2ccccc2)c1 (stereo not drawn),12%
14,O=C(NCC(c1ccco1)S(=O)(=O)c1cccs1)c1ccc(F)cc1 (stereo not drawn),0%
15,COc1ccc(C2C(=O)N(C3CCCCCC3)CC(=O)N2CCc2ccc(Cl)cc2)cc1OC (stereo not drawn),-12.5%
16,CC1(C(=O)NCc2cccc3ccccc23)CCN1Cc1ccc(-c2ccccc2)o1 (stereo not drawn),-20.5%
17,COC(=O)Cc1[nH]n(-c2nc3ccccc3s2)c(=O)c1C(C)=Nc1ccc(OC)cc1,-94.3% (active)

row,Compound,"activity change, negative = inhibition"
1,Cc1cccc(OP(=O)(Oc2cccc(C)c2)OC(c2ccccc2)C(F)(F)F)c1 (stereo not drawn),19.6%
2,O=C(NCc1nnnn1-c1ccc(Cl)cc1)c1ccc([N+](=O)[O-])o1,-63.2% (active)
3,CCCCCn1c(CCNC(=O)c2ccc(F)cc2)nc2ccccc21,-18.8%
4,Cc1ccc(Cl)cc1N1CCN(C(=O)c2cn(C)c3ccc(S(=O)(=O)N(C)C4CCCCC4)cc3c2=O)CC1,19.9%
5,COc1cccc(NC(=O)CN(C)C(C)C(=O)Nc2ccc(C#N)cc2)c1 (stereo not drawn),-15.8%
6,O=c1ccc2c(-c3ccccc3S(=O)(=O)O)c3ccc(O)c(O)c3oc-2c1O,-91.7% (active)
7,CCOC(=O)c1ccc(NC(=O)c2c(NCc3cccs3)sc3c2CCCC3)cc1,-7.9%
8,CCOc1ccccc1NC(=O)Cn1c(=O)n(-c2cccc(C)c2)c(=O)c2c1c1cc(OC)ccc1n2C,19.1%
9,COC(=O)c1ccc(C2C(C(=O)Nc3ccccc3)=C(C)Nc3nc4ccccc4n32)cc1 (stereo not drawn),1.76%
10,CNc1cncc(-c2cccc(C(=O)N3CCOCC3)c2)n1,16.3%
11,COc1ccccc1Cc1c(-c2ccc(Cl)cc2)nc2c3ccccc3ccn12,22.4%
12,CN(c1ccc(C(=O)N2CCc3ccccc3C2)cc1)S(C)(=O)=O,5.34%
13,CC(C)(C)NC(=O)/C(=C/c1cccnc1)NC(=O)c1ccco1,-61.3% (active)
14,CSc1ncnc2sc(C)c(C)c12,-17.9%
15,COc1ccccc1-c1cc(C(F)(F)F)nc(S(=O)(=O)CCCC(=O)Nc2ccc(F)cc2F)n1,-93% (active)
16,O=C(NCc1ccccc1Cl)C1=Cc2cc(Br)ccc2OC1,-3.65%
